Measurements: PubChem BioAssay (NCI)
The panel holds about 83,000 compounds, 20% with a hit somewhere; the sample as a whole holds those more often.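 Growth was measured after 48 h exposure to one concentration of compound in 96-well plates. Values under 10 count as active.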 The source made the active and inactive calls.

Columns and labels:
Assay in all cases: NCI-60 one-dose screen, 48 h (100 = growth as untreated, 0 = no growth, -100 = all killed)
Details in all cases: 10 µM unless noted
[1] = test system: NCI-H23 lung
[2] = test system: NCI-H226 lung
[3] = test system: NCI-H322M lung
[4] = test system: HOP-62 NSCLC
[5] = test system: NCI-H460 lung
[6] = test system: HOP-92 NSCLC
[7] = test system: NCI-H522 lung
[8] = test system: A549/ATCC NSCLC
[9] = test system: 786-0 renal
[10] = test system: COLO 205 colon
[11] = test system: DU-145 prostate
[12] = test system: K-562 leukemia
[13] = test system: MALME-3M melanoma
[14] = test system: MDA-MB-231 breast
[15] = test system: RXF 393 renal
[16] = test system: SF-268 CNS
[17] = test system: SF-295 CNS
[18] = test system: SF-539 CNS
[19] = test system: M14 melanoma
[20] = test system: UACC-257 melanoma

Measured: growth

CC1(c2ccccc2)OC1C(=O)O (stereo not given)
inactive: [1] 94.1% | [2] 104% | [3] 97.9% | [4] 107% | [5] 107% | [6] 119% | [7] 97.8% | [8] 105% | [9] 99.7% | [10] 115% | [11] 108% | [12] 111% | [13] 88.5% | [14] 110% | [15] 103% | [16] 106% | [17] 101% | [18] 96.1% | [19] 95.2%

O=S(=O)(NCCNc1cc(-c2cn(-c3ccccc3)nc2-c2cccc(O)c2)ccn1)c1ccc(Cl)cc1
active: [10] -48% | [12] 2.13% | [14] -2.86%
inactive: [1] 36.6% | [2] 45.9% | [3] 56.8% | [4] 51.4% | [5] 26.3% | [6] 33.8% | [7] 32.3% | [8] 31.1% | [9] 12% | [11] 62.8% | [13] 34.5% | [15] 38% | [16] 40.2% | [17] 13.3% | [18] 61.8% | [19] 23.5%

Cn1cc(-c2csc(-c3cn(CCNC(=O)OC(C)(C)C)c4ccccc34)n2)c2cccnc21
inactive: [1] 65.7% | [2] 55.9% | [3] 90.1% | [4] 72.5% | [5] 92.6% | [6] 56.6% | [7] 52.6% | [8] 78.8% | [9] 93.6% | [10] 73.3% | [11] 101% | [12] 56.2% | [13] 82.8% | [14] 82.9% | [15] 105% | [16] 90.5% | [17] 97.7% | [18] 93.1% | [20] 92.2% | [19] 61.1%

COc1ccc(/C=C/C(=O)NCCO)cc1
inactive: [1] 96.6% | [2] 97.9% | [3] 97.6% | [4] 87.7% | [5] 103% | [6] 105% | [7] 82% | [8] 79.7% | [9] 100% | [10] 112% | [11] 102% | [12] 95.7% | [13] 92.3% | [14] 105% | [15] 106% | [16] 94.3% | [17] 98.3% | [18] 94.9% | [19] 106%

Cn1c(=O)c2c(ncn2CC(=O)Nc2ccc(S(N)(=O)=O)cc2)n(C)c1=O
inactive: [1] 104% | [2] 105% | [3] 107% | [4] 94.8% | [5] 108% | [6] 90.1% | [7] 86.7% | [8] 88.3% | [9] 94.9% | [10] 105% | [11] 107% | [12] 97.4% | [13] 118% | [14] 105% | [15] 106% | [16] 101% | [17] 103% | [18] 96.3% | [19] 97.1%

CC1(C)C(=O)CC[C@]2(C)[C@H]3C(=O)C=C4[C@@H]5C[C@@](C)(C(=O)NCCNCCN)CC[C@]5(C)CC[C@@]4(C)[C@]3(C)CC[C@@H]12
inactive: [1] 98.4% | [2] 96.8% | [3] 108% | [4] 94.1% | [5] 99.2% | [6] 66.2% | [7] 111% | [8] 97.6% | [9] 99.9% | [10] 108% | [11] 102% | [12] 86.6% | [13] 92.2% | [14] 102% | [15] 103% | [16] 83.9% | [17] 101% | [18] 98.7% | [20] 101% | [19] 90.6%

N#Cc1cnc2cc(OC[C@@H](O)CO)c(NC(=O)CC3CSSC3)cc2c1Nc1ccc(OCc2cccc(F)c2)c(Cl)c1
active: [1] -72.4% | [2] -65.3% | [3] -84.2% | [4] -57.1% | [5] -66.9% | [6] 9.97% | [7] -72.6% | [8] -61.8% | [9] -31.4% | [10] -70.5% | [11] -85.1% | [12] -37.4% | [13] -67.6% | [14] -60.5% | [15] -72.9% | [16] -57% | [17] -80.5% | [18] -79.7% | [19] -78.7%

COc1cccc(-c2nn(-c3ccccc3)cc2-c2ccnc(NCCNS(=O)(=O)c3ccc(C(F)(F)F)cc3)c2)c1
active: [6] -10.9% | [7] 1.9% | [9] 3.75% | [10] -73.5% | [12] 3.79% | [13] -17.9% | [14] 6.28% | [15] -22.2% | [17] 3.05% | [18] 2.91%
inactive: [1] 17.1% | [2] 34.8% | [3] 45.1% | [4] 35.6% | [5] 11.4% | [8] 14.2% | [11] 46.6% | [16] 36% | [19] 13.6%

CC(=O)c1c(C)[nH]c(-c2nc3ccc(N4CCN(C)CC4)cc3[nH]2)c1-c1ccc(N(C)C)cc1
inactive: [1] 40% | [2] 47.4% | [3] 40.6% | [4] 24.6% | [5] 53% | [6] 33.1% | [7] 42.1% | [8] 40.2% | [9] 38.7% | [11] 63.9% | [12] 21.1% | [13] 26.7% | [14] 36.1% | [15] 37.2% | [16] 59.4% | [17] 43.2% | [18] 39.3% | [20] 36.4% | [19] 34.6%
active: [10] 7%

CC1(n2nnnc2N2CCCN(c3ncccc3N)CC2)CCC1
inactive: [1] 103% | [2] 90.4% | [3] 94.2% | [4] 99% | [5] 99.5% | [6] 95.7% | [7] 100% | [8] 107% | [9] 104% | [10] 111% | [11] 109% | [12] 87.8% | [13] 98.6% | [14] 99.9% | [15] 98.2% | [16] 97% | [17] 95.5% | [18] 94.8% | [20] 108% | [19] 97.8%

COc1cc2ncnc(Nc3ccc(OCc4cccc(F)c4)c(Cl)c3)c2cc1NC(=O)C1CCCC1
inactive: [1] 94.8% | [2] 76% | [3] 34.4% | [4] 78.9% | [5] 88.7% | [6] 76.4% | [7] 50% | [8] 65.2% | [9] 78.3% | [10] 97.2% | [11] 78.3% | [12] 91.2% | [13] 107% | [14] 84.5% | [15] 83% | [16] 89.1% | [17] 101% | [18] 96.1% | [19] 71.4%

Cc1cc2nc3c4cc([N+](=O)[O-])cc([N+](=O)[O-])c4n(CCN(C)C)c3nc2cc1C
inactive: [1] 77.7% | [2] 84.1% | [3] 72.2% | [4] 64.7% | [5] 65.4% | [6] 80.7% | [7] 70.6% | [8] 73.5% | [9] 80.4% | [10] 71.1% | [11] 92.1% | [12] 62.3% | [13] 76.5% | [14] 77.2% | [15] 58.3% | [16] 74.1% | [17] 62.9% | [18] 76.5% | [20] 107% | [19] 80.1%

COc1cccc(-c2nn(-c3ccccc3)cc2-c2ccnc(NCCCNS(=O)(=O)c3ccccc3)c2)c1
active: [12] 9.59%
inactive: [1] 44.3% | [2] 35.1% | [3] 59.3% | [4] 64.3% | [5] 31.8% | [6] 18.9% | [7] 31.1% | [8] 35.8% | [9] 43.2% | [10] 17.1% | [11] 52% | [13] 68.7% | [14] 20.6% | [15] 36.4% | [16] 47.1% | [17] 16.8% | [18] 57.5% | [19] 29.9%

Cc1ccc(N(CC(=O)Nc2ccc(S(=O)(=O)NC3CCN(C)CC3)cc2)S(=O)(=O)c2ccc(Cl)cc2)cc1
inactive: [1] 90.7% | [2] 87.7% | [3] 88.9% | [4] 96.2% | [6] 69.6% | [7] 90.4% | [8] 69.2% | [9] 87.4% | [11] 71.9% | [12] 19.5% | [14] 53.6% | [15] 36.4% | [16] 68.7% | [17] 101% | [18] 85.4% | [19] 63%
active: [5] 8.12% | [10] -47.6% | [13] -47.5%

CCc1ccccc1NC(=O)c1sc2nc3c(cc2c1N)CCCC3
inactive: [1] 52.7% | [2] 73.4% | [3] 74.9% | [4] 35.6% | [5] 20.6% | [6] 37.1% | [7] 15% | [8] 36.7% | [9] 44.1% | [10] 36% | [11] 51.7% | [12] 12.1% | [13] 55.7% | [14] 51.3% | [15] 49.8% | [16] 49.2% | [17] 29.6% | [18] 13.9% | [19] 24.1%
